Screening data as filed in PubChem.
Shown are actives, neighbours in structure and some others; about 4.5% of the full set was active somewhere.
hgDAF12 agonist = activates the H. glycines DAF-12 receptor ligand-binding domain; activation, % at 6.8 µM; 370,000 tested, 1.8% active; HEK293 GAL4-hgDAF12 UAS-luciferase reporter, agonist luminescence; normalized to butyrate control;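 active = activation above a cutoff set at the mean of all screened compounds plus 3 SD, cut at about 10% in these data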;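 also: 0% = DMSO wells and 100% = sodium butyrate wells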
GAA850 FXN act = frataxin GAA850 promoter activation | AID 540364 | 360,000 tested, 0.56% active | HEK293 lucGAA850 FXN promoter luciferase reporter, 24 h; percent of 10 µM SAHA response | activation, % at 6 µM;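 active = activation above the average of all compounds screened plus 3 SD, cutoff fixed separately per campaign, cut at about 7.5% in these data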;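 also: 0% = DMSO wells and 100% = 10 µM SAHA wells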
DAX1 inh-1 = DAX1 (NR0B1) inhibition, primary screen | HEK293T StAR-luciferase reporter, SF-1/DAX-1 repression relief | inhibition, % at 6.8 µM | 370,000 tested, 1.1% active | AID 652010;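 active = inhibition above the mean over all tested compounds plus 3 SD, cut at about 3.6% in these data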;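 also: 0% = DAX-1 cells with DMSO and 100% = cells lacking DAX-1 with DMSO; higher inhibition means more luminescence from relief of DAX-1 repression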
DAX1 inh-2 = NR0B1 (DAX1) inhibition; AID 504766; 340,000 tested, 0.99% active; inhibition, % at 6.75 µM; HEK293 Gal4-DAX1 luciferase reporter, luminescence; P51843;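 active = inhibition above the mean over all tested compounds plus 3 SD, cut at about 4.2% in these data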;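 also: 0% = DAX1-transfected cells with DMSO and 100% = empty-vector control cells with DMSO; inhibition shows as a rise in luminescence from relieved DAX1 repression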
ssDAF12 agonist = activates DAF-12 receptor from parasite S. stercoralis; activation, % at 6.8 µM; AID 652126; HEK293 ssDAF-12/GRIP1 lit1-tk-luc reporter, luminescence; % of 3 µM dafachronic acid response; 370,000 tested, 1% active;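 active = activation above the mean over all tested compounds plus 3 SD, cut at about 0.9% in these data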;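 also: 0% = DMSO-only wells and 100% = 3 µM delta7-dafachronic acid wells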
hcDAF12 agonist = H. contortus DAF-12 activation, primary screen | HEK293 hcDAF-12 lit1-tk-luc reporter, luminescence; 0% DMSO, 100% Δ7-dafachronic acid | activation, % at 6.8 µM | 370,000 tested, 1.4% active;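 active = activation above the mean of all tested compounds plus 3 SD, cut at about 5.5% in these data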;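 also: 100% = response to 3 µM Δ7-dafachronic acid high control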
DAX1 inh confirm = confirmation of human DAX1 (NR0B1) inhibitors | shares compounds with DAX1 inh-1 | HEK293T StAR-promoter luciferase reporter, SF-1/DAX-1 repression | inhibition, % at 6.8 µM | 2,400 tested, 87% active | AID 652134;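 active = inhibition above the average of every tested compound plus 3 SD, cut at about 3.8% in these data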;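 also: 0% = DAX-1 cells with DMSO and 100% = no DAX-1 control cells with DMSO; active compounds raise luminescence by relieving repression of the StAR reporter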
Target sequence (P51843 whole entry, looked up): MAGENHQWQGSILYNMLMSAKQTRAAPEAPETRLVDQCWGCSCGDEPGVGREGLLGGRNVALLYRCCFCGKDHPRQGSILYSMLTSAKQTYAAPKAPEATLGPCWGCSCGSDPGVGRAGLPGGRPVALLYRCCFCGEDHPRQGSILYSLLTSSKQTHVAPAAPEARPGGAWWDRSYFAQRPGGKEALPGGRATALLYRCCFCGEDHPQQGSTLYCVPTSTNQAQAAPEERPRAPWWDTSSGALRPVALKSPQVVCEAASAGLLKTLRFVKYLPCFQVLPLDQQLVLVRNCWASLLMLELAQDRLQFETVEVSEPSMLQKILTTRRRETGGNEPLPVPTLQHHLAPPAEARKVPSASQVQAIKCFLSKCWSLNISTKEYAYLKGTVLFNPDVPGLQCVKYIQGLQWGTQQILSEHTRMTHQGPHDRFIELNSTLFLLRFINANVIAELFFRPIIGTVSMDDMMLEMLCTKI
SF1 AF2mut Luc = nonselective inhibitor or artifact in SF-1 mutant DAX1 counter-screen | shares compounds with DAX1 inh-1 | 2,400 tested, 78% active | HEK293 StAR-luciferase, SF-1 AF2 mutant, luminescence | inhibition, % at 6.8 µM;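 active = inhibition above the mean of all tested compounds plus 3 SD, cut at about 3% in these data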;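 also: 0% = DAX-1 transfected cells with DMSO and 100% = cells without DAX-1 with DMSO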
* = called active by the depositor; x = not tested or not shown.

SMILES	hgDAF12 agonist	GAA850 FXN act	DAX1 inh-1	DAX1 inh-2	ssDAF12 agonist	hcDAF12 agonist	DAX1 inh confirm	SF1 AF2mut Luc
COC(=O)CN1CCN(C(=O)c2csc3ccccc23)CC1	0.9	x	0.7	x	-1.4	-2.0	x	x
O=S1(=O)c2ccc(N3CCC[C@H]3CO)cc2O[C@@H]2CCN1C2	-0.8	x	-1.0	x	-0.3	-0.3	x	x
Cc1nnc(NC(=O)c2nc(S(=O)(=O)Cc3ccccc3)ncc2Cl)s1	1.9	-5.6	5.6*	2.3	-1.0	-2.5	2.7	-2.2
COc1ccc(/C=C2\SC(=O)N(CCNC(=O)C3CSC4(C)CCC(=O)N34)C2=O)cc1 (stereo unspecified)	3.5	2.2	1.3	-0.5	0.7	1.4	x	x
c1ccc2nc(NN=C3CCCCC3)ccc2c1	10.1	4.4	4.5*	2.8	1.8*	6.7*	7.4*	3.1*
C[C@H]1CNC(=O)c2c(C(=O)N(C)Cc3ccccc3)ncn21	-1.4	x	0.5	x	-1.0	-0.3	x	x
C(=NNc1ccc2ccccc2n1)c1ccccn1	11.4*	x	4.8*	x	0.2	5.9*	-8.7	-10.8
Cc1ccc(NC(=O)c2cncc(Br)c2)nc1	8.0	5.4	4.5*	2.0	-0.6	1.6	5.8*	6.3*
Cc1[nH]c2ccc(C(=O)NC3CCC(C)CC3)cc2c1C (stereo unspecified)	12.6*	4.0	5.4*	1.6	-0.8	3.6	6.8*	3.3*
O=C(c1ccccc1)N1CCC2CCN(S(=O)(=O)c3ccccc3)CC21 (stereo unspecified)	0.7	x	-0.6	x	-0.9	-2.7	x	x
O=C(c1cc(-c2ccc(Cl)c(Cl)c2)on1)N1CCOCC1	3.1	3.4	1.0	1.5	0.0	1.5	x	x
O=C(CCCN1C(=O)/C(=C\c2ccccc2)SC1=S)Nc1cccc(C(=O)O)c1	-0.5	-0.5	0.3	-0.7	-1.1	-0.4	x	x
CCc1nc2ccccc2c(C(=O)Nc2ccc(C)cc2)c1C	-0.4	0.7	0.0	0.1	-0.8	-0.4	x	x
COc1ccc(-c2nc3ccccc3[nH]2)cc1	12.1*	0.4	6.8*	-2.1	0.3	5.8*	15.3*	6.1*
CC1CCc2sc(C(=O)NC(C)C3CCCO3)cc2C1 (stereo unspecified)	5.7	7.2	5.3*	-0.3	0.0	-0.5	4.3*	2.0
COc1ccc(Cc2nc3ccc(C(=O)N4CCOCC4)cc3o2)cc1	9.8	3.8	5.4*	2.4	-0.3	4.5	7.4*	3.8*
O=C(Nc1cccc2cccnc12)c1csc([C@@H]2O[C@H](CO)[C@H](O)[C@H](O)[C@H]2O)n1	-1.7	0.0	-1.2	x	-1.0	0.3	x	x
Cc1ccc2nc(-c3ccc(Cl)cc3)c(Cc3ccccn3)n2c1	11.3*	x	6.7*	x	-1.1	4.8	14.1*	4.5*
CCOC(=O)c1[nH]c2ccc(OC)cc2c1NS(=O)(=O)c1ccc(OC)cc1OC	-0.8	-2.2	0.5	1.3	0.1	-1.1	x	x
Cc1cc(NN=Cc2ccccn2)nc2ccccc12	5.7	x	-2.3	x	-1.2	2.6	x	x
Cc1cc(-c2ccc(F)cc2)n2ncc(-c3ccccc3)c2n1	-8.9	-7.1	-2.2	x	-1.5	-2.7	x	x
CCN(C(=O)CSc1ncccn1)c1c(N)n(Cc2ccccc2)c(=O)[nH]c1=O	0.5	-1.6	4.7*	1.3	-1.2	0.1	1.4	1.6
COCCn1c(C)cc(C(=O)COC(=O)c2ccc(-n3nc(C)cc3C)cc2)c1C	-2.8	-0.1	0.8	-0.8	-0.8	-0.7	x	x
O=[N+]([O-])c1ccc(F)cc1OCc1nc(-c2cccs2)no1	12.0*	6.2	6.9*	4.0	1.1*	6.1*	8.7*	4.8*
NC(=S)Nc1ccc2c(c1)OCO2	-0.2	1.2	-0.7	0.1	-0.6	1.2	x	x
SMILES	hgDAF12 agonist	GAA850 FXN act	DAX1 inh-1	DAX1 inh-2	ssDAF12 agonist	hcDAF12 agonist	DAX1 inh confirm	SF1 AF2mut Luc
COc1ccc(C(CNC(=O)c2oc3ccc(OC)cc3c2C)N2CCCC2)cc1 (stereo unspecified)	1.8	0.4	5.0*	0.2	-1.1	0.3	6.1*	4.2*
CCOC(=O)C1CCN(C(=O)c2cc3cc4ccc(C)cc4nc3o2)CC1	7.4	3.5	7.5*	0.5	-0.4	2.0	8.0*	4.9*
CCCCC[C@@H](C)N1C[C@H](COCc2ccccc2)Oc2cc(N3CCC[C@@H]3COC)ccc2S1(=O)=O	6.9	x	5.1*	x	-0.1	1.6	5.7*	4.3*
CC(CC(=O)N(CCC1=CCCCC1)c1c(N)n(Cc2ccccc2)c(=O)[nH]c1=O)c1ccccc1 (stereo unspecified)	1.2	3.1	6.3*	1.4	-0.8	0.2	1.0	-2.3
CCCCCN1CCCCC(NC(=O)Cc2ccccc2)C1=O (stereo unspecified)	-4.3	x	0.1	x	-1.0	-2.0	x	x
CC(=O)c1ccc(NC(=O)C(C)Sc2ccccn2)cc1 (stereo unspecified)	5.4	4.5	3.5	0.8	-1.1	3.6	x	x
Cc1ccc(NC(=O)c2cnccn2)nc1	7.7	5.2	4.6*	1.2	-0.8	4.6	5.0*	3.3*
CC(=O)c1cccc(NC(=O)COc2ccccc2)c1	4.5	2.0	0.6	1.2	-1.1	-2.1	x	x
COC(=O)C1=C(C)N(Cc2ccc(C(F)(F)F)cc2)C(=NCc2ccc(C(F)(F)F)cc2)NC1c1ccccc1C(F)(F)F (stereo unspecified)	0.2	x	-0.2	x	-1.3	-0.6	x	x
CCOC(=O)N1CCN(C(=O)c2ccc3oc(CCCc4ccccc4)nc3c2)CC1	8.1	3.1	5.2*	1.9	-0.8	3.1	6.0*	2.2
Cc1ccsc1C(=O)NNC(=O)C1C2C=CC(C2)C1C(=O)O (stereo unspecified)	17.1*	2.8	5.2*	2.7	1.1*	9.5*	3.8*	2.3
